Screens (PubChem)
Compounds with a hit are over-represented: about 4.7% of the library has one in this group of screens.
eIF4H inh – human eIF4H binding inhibitors, primary screen, translation initiation inhibitor project, biochemical, uHTS, fluorescence polarization. Eukaryotic translation initiation factor 4H (Homo sapiens), Q15056. eIF4H fluorescence polarization binding assay. inhibition, % at 35 µM. 0.94% of 290,000 active. AID 2012, 2009;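 further: calls also rest on retests at 20 µM and on dose response follow-up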
PABP polyA inh – PABP poly(A) RNA binding inhibitors, primary screen, biochemical, fluorescence polarization, uHTS; Polyadenylate-binding protein 1 (Homo sapiens), P11940; 1% of 290,000 active; AID 2014, 2009; inhibition, % at 35 µM;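 further: calls also rest on retests at 20 µM and on dose response follow-up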
PABP1 MLLE inh – inhibitors of PABP1 MLLE–PAM2 peptide binding, primary screen, biochemical, fluorescence polarization, FITC-PAM2, GST-MLLE | Polyadenylate-binding protein 1 (Homo sapiens), P11940 | AID 588489, 2011 | 0.36% of 360,000 active | inhibition, % at 20 µM; in the data active means inhibition above about 35%, passing the limit was not always enough
UBC9 SUMO inh – inhibitors of in vitro SUMOylation cascade, primary screen, biochemical, HTRF, uHTS. SUMO-conjugating enzyme UBC9 (Homo sapiens), P63279. HTRF SUMOylation assay, SAE1/SAE2 + UBC9. inhibition, % at 35 µM. AID 2006, 2009. 0.36% of 290,000 active; in the data active means inhibition above about 50%, passing the limit was not always enough; inconclusive means no clear call, values can overlap the other calls
Target sequence (P63279 whole entry, looked up): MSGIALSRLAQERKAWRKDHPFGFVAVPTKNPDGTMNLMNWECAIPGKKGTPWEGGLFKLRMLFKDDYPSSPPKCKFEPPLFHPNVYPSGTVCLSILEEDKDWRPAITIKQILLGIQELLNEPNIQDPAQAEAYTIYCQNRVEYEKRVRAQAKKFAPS
Efflux pump mplx – inhibitors of Candida efflux pumps in yeast, primary screen, S. cerevisiae, Nile Red, multiplex | S. cerevisiae Candida pump triplex | inhibition, % at 10 µM | 0.44% of 330,000 active;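 active means plate passing quality check with inhibition over a set limit, or well fluorescence over plate mean plus 4 SD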;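 further: Nile Red retained in pooled yeast measured as flow cytometry median fluorescence; higher means more Nile Red kept so more efflux inhibition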
ALR inh – inhibitors of human ALR sulfhydryl oxidase, primary screen, biochemical, H2O2 detection, HRP-luminol luminescence, single point; inhibition, % (concentration not given with the values); purified ALR, DTT oxidation; FAD-linked sulfhydryl oxidase ALR (Homo sapiens), P55789; 3.8% of 290,000 active;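 active means mean replicate inhibition above about 79%, with every replicate also reaching it, limit read from the data; inconclusive means only one of the two criteria met; inactive means mean below limit and not every replicate reaching it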
Target sequence (P55789 whole entry, looked up): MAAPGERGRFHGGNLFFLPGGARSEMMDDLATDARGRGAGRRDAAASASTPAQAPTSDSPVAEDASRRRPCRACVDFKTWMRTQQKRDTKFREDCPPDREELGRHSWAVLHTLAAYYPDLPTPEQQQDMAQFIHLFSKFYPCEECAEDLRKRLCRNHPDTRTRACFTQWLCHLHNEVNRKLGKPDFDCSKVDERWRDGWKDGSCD
Of the large screens only hits and unclear results are named; the others gave an inactive call. Unless noted, how the calls were made is not given here.

COc1ccccc1N1CCN(C2CCN(S(=O)(=O)c3ccc(NC(C)=O)cc3)CC2)CC1	none
COc1cccc(Nc2c(F)c(F)c(F)c(F)c2C(=O)O)c1	ALR inh 99.5
COc1ccc(Nc2c3c(nc4ccccc24)CCCC3)cc1OC	ALR inh 99
O=C1NC(=S)N/C1=C/c1ccc2c(c1)OCO2	PABP polyA inh 71.5
CCn1cc(C(=O)NCC(OC)OC)c(=O)c2cc(S(=O)(=O)N(C)C3CCCCC3)ccc21	none
O=C(CSc1nc2scc(-c3ccco3)c2c(=O)n1-c1ccccc1)NCC1CCCO1 (configuration not stated)	ALR inh 95.9
CCOC(=O)C(CN1CCCC1)c1ccccc1 (configuration not stated)	none (no result: eIF4H inh, PABP polyA inh, UBC9 SUMO inh)
Cc1cccc(/N=C/c2c(O)cc(C)oc2=O)n1	eIF4H inh 78, PABP polyA inh 107
COc1cccc(CNC(=O)CCC2CCCN(c3cc(C)nc(N4CCCC4)n3)C2)c1 (configuration not stated)	none
Cc1ccccc1CSCC(=O)Nc1c(C)n(C)n(-c2ccccc2)c1=O	ALR inh 98.3
COc1ccc(Nc2nc(N)c3ccccc3n2)c(OC)c1	ALR inh 84
COC(=O)C1=C(C)OC(N)=C(C#N)C1c1c(C)nn(-c2ccccc2)c1Cl (configuration not stated)	none (no result: ALR inh)
CCc1ccc(Nc2n[n+](-c3ccccc3)c(/C=C/c3ccccc3)s2)cc1	none (no result: PABP1 MLLE inh)
Cc1ccc(OC(=O)N(C)C[C@@H]2OCc3cn(nn3)CCCC(=O)N([C@H](C)CO)C[C@H]2C)cc1	none (no result: eIF4H inh, PABP polyA inh, UBC9 SUMO inh, Efflux pump mplx, ALR inh)
Cc1ccc(-c2cn3c(=O)cc(C)[nH]c3n2)cc1	none
Cc1ccc(S(=O)(=O)N2CC(O)C[C@H]2C(=O)OCC(=O)N2CCN(c3ccc(F)cc3)CC2)cc1C (some centres not stated)	none (no result: eIF4H inh, PABP polyA inh, UBC9 SUMO inh, Efflux pump mplx, ALR inh)
CCc1ccccc1NNC(=O)c1cc(C)on1	none
COc1ccc(C2c3sc(=O)[nH]c3SC3C(=O)N(c4ccccc4)C(=O)C32)cc1 (configuration not stated)	eIF4H inh 66 (no result: ALR inh)
COc1ccc(N2CCN(C(=O)Cc3ccc(C)cc3)CC2)cc1	ALR inh 79.6
COc1cccc(N2CCN(CC(=O)NC(=O)NCc3ccco3)CC2)c1	PABP polyA inh active
CC(=O)Nc1cc2c3c(c1)CC(=O)N3CCC2	none
COc1ccccc1N1CCN(C(=O)[C@@H]2CCCN2C2=NS(=O)(=O)c3ccccc32)CC1	none (no result: eIF4H inh, PABP polyA inh, UBC9 SUMO inh, Efflux pump mplx, ALR inh)
CC(C)(/C=N/NC(=O)CSCc1ccccc1Cl)CCC#N	ALR inh 98
Cc1cccc(C(=O)Oc2ccc(/C=N/NC(=O)c3cc(O)cc(O)c3)cc2)c1	eIF4H inh 99, PABP polyA inh 95
Nc1nnc(CC(=O)N/N=C/c2ccc(-c3cccc(C(=O)O)c3)o2)s1	eIF4H inh 76.0
Cc1ccc2nc3c(c(Nc4ccccc4)c2c1)CCC3	ALR inh 97
COc1cc(C(=O)NN2C(=O)NC3(CCC(C)CC3)C2=O)ccc1OC(F)F (configuration not stated)	none (no result: eIF4H inh, PABP polyA inh, UBC9 SUMO inh, ALR inh)
Cc1ccc(SC(CC(=O)c2ccc(C)cc2)C(=O)O)cc1 (configuration not stated)	ALR inh 99.1
NC(=O)Nc1ccc(C(=O)OCC(=O)Nc2ccc(Cl)cn2)cc1	none
CCC(c1nnnn1Cc1ccccc1)N1CCN(c2ccc(OC)cc2)CC1 (configuration not stated)	ALR inh 96
COc1ccc(-c2cnc(C(O)c3ccc(C(C)(C)C)cc3)[nH]2)cc1 (configuration not stated)	none (no result: eIF4H inh, PABP polyA inh, UBC9 SUMO inh, Efflux pump mplx, ALR inh)
COc1ccc(-n2c(SCC(=O)C(C)(C)C)nc3c(sc(=S)n3-c3ccccc3)c2=O)c(OC)c1	none
CCOc1[nH]c(/N=C/c2ccco2)c(C#N)c1C#N	eIF4H inh 100, PABP polyA inh 126
Cn1sc(NC(=O)c2ccc(Cl)cc2)nc1=O	ALR inh 97
CCc1ccc2[nH]c(=O)c(CN(Cc3ccccc3)Cc3nnnn3Cc3ccco3)cc2c1	none
COc1cccc(-n2nnnc2SCC(=O)Nc2nc3c(s2)CCCC3)c1	none
CCN(CCNCC(O)COCc1ccc(Cl)cc1)c1cccc(C)c1 (configuration not stated)	eIF4H inh 14 (no result: ALR inh)
N#CCCn1cc(/C=N/NC(N)=S)c(-c2ccc(-c3ccccc3)cc2)n1	eIF4H inh 1.9
Cc1c2cnn(CC(=O)N3CCOCC3)c(=O)c2c(C)n1Cc1ccccc1F	none
O=C(CC[C@H]1O[C@@H](n2ccc(=O)[nH]c2=O)[C@H](O)[C@@H]1O)N[C@H](Cc1ccccc1)C(=O)NCc1cccs1	none (no result: eIF4H inh, PABP polyA inh, UBC9 SUMO inh, Efflux pump mplx, ALR inh)
CCOc1cc(C2C3=C(CCCC3=O)NC3=C2C(=O)CCC3)cc(Cl)c1O	none
Cc1ccccc1Nc1nnc(SCC(=O)NC(=O)NCc2ccco2)s1	eIF4H inh 59
COc1ccc(OC)c(C(=O)CSc2nnc(C3CC3)n2C2CC2)c1	none (no result: eIF4H inh, PABP polyA inh, UBC9 SUMO inh, Efflux pump mplx, ALR inh)
c1coc(-c2ncc[nH]2)c1	eIF4H inh 102.4, PABP polyA inh 127.9
Cc1nnc(NC(=O)c2cc(-c3ccco3)nc3ccccc23)s1	none (no result: eIF4H inh, PABP polyA inh, UBC9 SUMO inh)
CCC(Sc1nc2ccsc2c(=O)n1Cc1ccc(C(=O)O)cc1)C(=O)Nc1cc(Cl)ccc1C (configuration not stated)	none (no result: eIF4H inh, PABP polyA inh, UBC9 SUMO inh, Efflux pump mplx, ALR inh)
N#Cc1c(N)sc2c1CCCCCC2	ALR inh 98.7
CCN(CC)C(=O)C1=C(C)N(Cc2ccc(C(C)(C)C)cc2)C(=O)C(CC(=O)NC2CC2)C1 (configuration not stated)	none (no result: eIF4H inh, PABP polyA inh, UBC9 SUMO inh, Efflux pump mplx, ALR inh)
O=C(COC(=O)c1ccc(O)cc1O)NC1CC1	none (no result: eIF4H inh, PABP polyA inh, UBC9 SUMO inh)
CCCCn1c(NCc2ccncc2)nc2ccccc21	none
S=c1[nH]c2cc(Cl)ccc2s1	ALR inh 98.2
COc1cc(/C=C2\SC(=S)N(NC(=O)c3cccc(O)c3)C2=O)ccc1O	ALR inh 95
CC(C)c1ccccc1NC(=O)COC(=O)Cc1ccsc1	none (no result: ALR inh)
NC(CO)(CO)COCc1ccccc1	PABP polyA inh 130
O=c1cc(-c2ccccc2Cl)oc2c(NS(=O)(=O)c3cc(Cl)cc(Cl)c3O)ccc(O)c12	ALR inh 97
Cc1cc(C)nc(NC(=O)c2ccc(COc3ccccc3Cl)cc2)c1	ALR inh 97
C=C(C)CN=c1scc(C)n1/N=C/c1ccco1	ALR inh 99
COc1ccc(CNc2ncc(-c3ccc(Cl)cc3)n2C)c(OC)c1OC	none
Cn1c(CSCc2ccc(Cl)c(Cl)c2)n[nH]c1=S	ALR inh 90.4
